Experimental data from PubChem BioAssay (NCATS).
Inconclusive results are not listed. Active and inactive are the calls of the source. Calls come from the whole dose curve; as a rule, active = well fitted curve in the direction sought with a large enough effect; inconclusive = small, poorly fitted or top-dose-only effect, or another doubt; inactive = no such curve, though single readings can be large; an effect the other way counts as inactive or inconclusive.

What was measured:
[1] = system: CRL-7250; experiment: Cytotoxic Profiling of Annotated Libraries Using Quantitative High-Throughput Screening (AID 1296008); conditions: Five cell lines viability, CellTiter-Glo ATP luminescence, 48-72 h; max response: stronger effect = lower value; note: nearly all actives have a fitted effect of over 60% in size; for max response: % is set by controls: 0 for no effect and ±100 for the full control effect
Outline: (§1)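 Cells exposed to compounds for 48 or 72 hr at 37 degrees Celsius. Viability read as ATP-coupled luminescence with CellTiter-Glo after 10 min at room temperature.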

[2] = system: HEK293; experiment: as above; conditions: Five cell lines viability, CellTiter-Glo ATP luminescence, 48-72 h; max response: stronger effect = lower value
Outline: as §1

[3] = system: HaCat; experiment: as above; conditions: Five cell lines viability, CellTiter-Glo ATP luminescence, 48-72 h; max response: stronger effect = lower value
Outline: as §1

[4] = system: KB-3-1; experiment: as above; conditions: Five cell lines viability, CellTiter-Glo ATP luminescence, 48-72 h; max response: stronger effect = lower value
Outline: as §1

[5] = system: NIH3T3; experiment: as above; conditions: Five cell lines viability, CellTiter-Glo ATP luminescence, 48-72 h; max response: stronger effect = lower value
Outline: as §1

[6] = system: HEK293T; experiment: qHTS assay to identify novel small-molecules to repurpose for Merkel cell carcinoma treatment (AID 1296009); conditions: MCC and control cell lines, CellTiter-Glo viability, 72 h; at 44.8 µM (top of the series) unless noted; note: nearly all actives have a fitted effect of over 60% in size
Outline: (§2)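 Cells were incubated with compound for 72 hr at 37 degree celsius before CellTiter-Glo addition. Luminescence was normalized with no-cell wells as full cytotoxicity and DMSO as baseline.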

[7] = system: C33A; experiment: Primary qHTS to identify gynecologic anti-cancer compounds using libraries of approved drugs and bioactive compounds (AID 1345084); conditions: Gynecologic cancer cell panel viability, ATPlite luminescence, 48 h; series mostly up to 57.5 µM; note: % is set by controls: 0 for no effect and ±100 for the full control effect; nearly all actives have a fitted effect of over 55% in size
Outline: (§3)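 Luminescence from the ATPlite ATP-monitoring reagent indicates viable cell number; lower signal means cytotoxicity. Cells received compound 16 h after seeding and were exposed for 48 h across five concentrations.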

[8] = system: CAOV3; experiment: as above; conditions: Gynecologic cancer cell panel viability, ATPlite luminescence, 48 h; series mostly up to 57.5 µM
Outline: as §3

[9] = system: CASKI; experiment: as above; conditions: Gynecologic cancer cell panel viability, ATPlite luminescence, 48 h; series mostly up to 57.5 µM
Outline: as §3

[10] = system: Es-2; experiment: as above; conditions: Gynecologic cancer cell panel viability, ATPlite luminescence, 48 h; series mostly up to 57.5 µM
Outline: as §3

[11] = system: HeLa; experiment: as above; conditions: Gynecologic cancer cell panel viability, ATPlite luminescence, 48 h; series mostly up to 57.5 µM
Outline: as §3

[12] = system: Hek293T; experiment: as above; conditions: Gynecologic cancer cell panel viability, ATPlite luminescence, 48 h, control line for the selectivity index; series mostly up to 57.5 µM
Outline: as §3

[13] = system: JEG-3; experiment: as above; conditions: Gynecologic cancer cell panel viability, ATPlite luminescence, 48 h; series mostly up to 57.5 µM
Outline: as §3

[14] = system: OV90; experiment: as above; conditions: Gynecologic cancer cell panel viability, ATPlite luminescence, 48 h; series mostly up to 57.5 µM
Outline: as §3

[15] = system: HACAT; experiment: qHTS assay to identify novel small-molecules to repurpose for Merkel cell carcinoma treatment (AID 1296009); conditions: MCC and control cell lines, CellTiter-Glo viability, 72 h; at 44.8 µM (top of the series) unless noted; note: nearly all actives have a fitted effect of over 60% in size
Outline: as §2

COC(=O)CCC1(C)C(C(C)(C)O)C(O)CC2(C)Oc3c(C)c4c(c(OC)c3CC21)C(=O)OC4 (stereo unspecified)
inactive: max response [1] -9.47% | outcome [2] | max response [3] -0.542% | max response [4] 5% | max response [5] -1.25% | outcome [6] inactive [at 17.4 µM] | Potency [7] | Potency [8] | outcome [9] | Potency [10] | Potency [11] | Potency [12] | Potency [13] | Potency [14]

CC(=O)OC1CC2(C)C(CCC(C)C23Cc2c(O)cc4c(c2O3)CNC4=O)C(C)(C)C1O (stereo unspecified)
inactive: max response [1] -8.86% | outcome [2] | max response [3] -6.41% | outcome [4] | max response [5] -10.8% | outcome [6] inactive [at 17.4 µM] | Potency [7] | Potency [8] | outcome [9] | Potency [10] | Potency [11] | Potency [12] | Potency [13] | Potency [14]

O=C(O)c1ccnc(-c2cc(C(=O)NCCc3ccccc3)ccn2)c1
inactive: max response [1] 0.77% | max response [2] -13.9% | outcome [3] | max response [4] 6.53% | max response [5] -2.98% | outcome [15] | Potency [8] | outcome [9] | Potency [10] | Potency [11] | Potency [12] | Potency [13] | Potency [14]

CC1CCC2C(C(=O)O)=CC3(O)CC(C)(C)CC123 (stereo unspecified)
inactive: max response [1] 2.87% | outcome [2] | max response [3] 0.596% | max response [4] 4.07% | max response [5] 1.6% | outcome [6] | Potency [7] | Potency [8] | outcome [9] | Potency [10] | Potency [11] | Potency [12] | Potency [13] | Potency [14]

COc1ccc(/C=C/C(=O)O[C@@H]2[C@@H](O)[C@@H](O)[C@H](O[C@H]3[C@@H]4C=CO[C@@H](O[C@@H]5O[C@H](CO)[C@@H](O)[C@H](O)[C@H]5O)[C@@H]4[C@@]4(CO)O[C@@H]34)O[C@H]2C)cc1
inactive: max response [1] -8.85% | max response [2] -4.15% | outcome [3] | max response [4] 1.26% | max response [5] 0.471% | outcome [15] inactive [at 17.4 µM] | Potency [7] | outcome [9] | Potency [10] | Potency [11] | Potency [12] | Potency [13] | Potency [14]

COc1cc(/C=C/C(=O)O[C@@H]2O[C@H](CO)[C@@H](O)[C@H](O)[C@H]2O)ccc1O
inactive: max response [1] 2.76% | outcome [2] | max response [3] 3.8% | max response [4] -1.87% | max response [5] 0.679% | outcome [6] | Potency [7] | Potency [8] | outcome [9] | Potency [10] | Potency [11] | Potency [12] | Potency [13] | Potency [14]

C/C=C(/C)C(=O)OC1C2OC2C2(CO2)C2C3OC(=O)C(C)C3CCC12C (stereo unspecified)
inactive: max response [1] -1.71% | outcome [2] | max response [3] 3.73% | max response [4] 9.88% | max response [5] -1.74% | outcome [6] | Potency [7] | Potency [8] | outcome [9] | Potency [10] | Potency [11] | Potency [12] | Potency [13] | Potency [14]

CC1=C2CC(=O)C(C)CC/C=C(\C)CC2OC1=O (stereo unspecified)
inactive: outcome [1] | max response [2] -1.49% | outcome [3] | max response [4] 1.48% | max response [5] 2.98% | outcome [15] | Potency [8] | outcome [9] | Potency [10] | Potency [11] | Potency [12] | Potency [13] | Potency [14]

CC1(C)CC[C@]2(C(=O)O)CC[C@]3(C)C(=CCC4[C@@]5(C)CC[C@H](O[C@H]6O[C@H](C(=O)O)[C@@H](O)[C@H](O[C@@H]7O[C@H](CO)[C@H](O)[C@H](O)[C@H]7O)[C@H]6O)C(C)(C)C5CC[C@]43C)[C@@H]2C1 (stereo partly specified)
inactive: outcome [1] | outcome [2] | max response [3] 3.39% | max response [4] 4.97% | max response [5] -6.78% | outcome [6] inactive [at 9.27 µM] | activity change, negative = cytotoxicity [7] 17.4% [at 11.6 µM] | activity change, negative = cytotoxicity [8] 23.8% [at 11.6 µM] | activity change, negative = cytotoxicity [9] 10.6% [at 11.6 µM] | activity change, negative = cytotoxicity [10] 0.636% [at 11.6 µM] | activity change, negative = cytotoxicity [11] -3.8% [at 11.6 µM] | activity change, negative = cytotoxicity [12] 18.4% [at 11.6 µM] | activity change, negative = cytotoxicity [13] -1.28% [at 11.6 µM] | activity change, negative = cytotoxicity [14] -6.58% [at 11.6 µM]

CC(=O)O[C@H]1C[C@@]2(C)[C@@H](CC[C@H]3[C@@]4(C)C=CC(=O)[C@@H](C)[C@@H]4[C@H](OC(C)=O)C(=O)[C@@]32C)/C1=C(\CCC=C(C)C)C(=O)O
inactive: max response [1] 4.49% | max response [2] -0.998% | outcome [3] | max response [4] 5.79% | max response [5] -2.17% | outcome [15] inactive [at 17.4 µM] | Potency [7] | outcome [9] | Potency [10] | Potency [11] | Potency [12] | Potency [13] | Potency [14]

C/C(CO)=C1/CCC23COC(C2)C(O)(C(=O)O)CCC13 (stereo unspecified)
inactive: max response [1] 1.3% | outcome [2] | max response [3] 0.569% | max response [4] 2.82% | max response [5] -0.495% | outcome [6] | Potency [7] | Potency [8] | outcome [9] | Potency [10] | Potency [11] | Potency [12] | Potency [13] | Potency [14]

Cn1nccc1-c1ccccc1Oc1ccc(S(=O)(=O)Nc2nccs2)cc1C#N
inactive: outcome [1] | outcome [2] | max response [3] -17.4% | max response [4] 2.49% | max response [5] 0.589% | outcome [6] | Potency [7] | Potency [8] | outcome [9] | Potency [10] | Potency [11] | Potency [12] | Potency [13]

C=C1CCc2occ(C)c2[C@H]2[C@H]1[C@@]13O[C@@]1(C[C@@H](C)[C@H]3OC(C)=O)[C@H]1O[C@@]21C
inactive: max response [1] 2.94% | outcome [2] | max response [3] -22% | outcome [4] | max response [5] -1.13% | outcome [6] | Potency [7] | Potency [8] | outcome [9] | Potency [10] | Potency [11] | Potency [12] | Potency [13]
